From ChEMBL document CHEMBL3433997, “St. Jude Leishmania screening dataset” (2016)

The molecules below were run against Solute carrier family 2, facilitated glucose transporter member 1 (Homo sapiens) (UniProt P11166) (assay: ST_JUDE_LEISH: Cytotoxicity at 2uM final concentration against transgenic Leishmania Mexicana promastigotes LmGLUT1 that are glucose transport deficient and complemented with the human glucose transporter GLUT1. Activity is measured by DNA content using SYBR green in vitro).
Sequence of Solute carrier family 2, facilitated glucose transporter member 1 (Homo sapiens) (P11166 whole entry): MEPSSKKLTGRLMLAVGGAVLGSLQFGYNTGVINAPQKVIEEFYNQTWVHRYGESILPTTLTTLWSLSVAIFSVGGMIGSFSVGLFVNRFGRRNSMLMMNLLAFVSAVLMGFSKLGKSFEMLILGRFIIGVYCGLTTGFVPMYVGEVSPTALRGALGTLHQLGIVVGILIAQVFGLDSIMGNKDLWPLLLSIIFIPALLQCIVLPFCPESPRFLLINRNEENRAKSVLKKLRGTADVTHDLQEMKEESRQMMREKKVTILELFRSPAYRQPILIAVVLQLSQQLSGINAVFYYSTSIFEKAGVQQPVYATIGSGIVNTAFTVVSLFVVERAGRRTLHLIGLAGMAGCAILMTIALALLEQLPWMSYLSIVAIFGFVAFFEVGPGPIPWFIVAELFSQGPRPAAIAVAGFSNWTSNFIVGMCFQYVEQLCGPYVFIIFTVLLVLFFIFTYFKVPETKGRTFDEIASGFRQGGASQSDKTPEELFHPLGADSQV
Assay type: functional

In order of falling inhibition:
1. Cc1ccc(NC(=O)c2ccc(N3CCN(c4ccncc4)CC3)cc2)cc1F  68%
2. Cc1ccc2cc(NC(=O)c3cccc(C(=O)Nc4ccc5nc(C)ccc5c4)n3)ccc2n1  15.1%
3. COc1ccc2nccc([C@@H](O)CN3CCC(NC(=O)Cc4cccc5c(Br)cccc45)CC3)c2c1  14.1%
4. COc1cc2nc(-c3ccccc3)nc(N3CCN(C(=O)c4ccco4)CC3)c2cc1OC  13.7%
5. CC(=O)c1cccc(NC(=O)c2ccc(Cl)c(S(=O)(=O)N3CCc4ccccc43)c2)c1  12.1%
6. S=C(NN=Cc1ccccn1)NC1CC2C=CC1C2 (stereo not given)  10%
7. Cc1cc(CNCCCCCCNCc2ccc(Cl)cc2)ccc1O  9.89%
8. CCCCCCCC1CC(CC(=O)Nc2ccnc3ccc(OC)cc23)CN1C(=O)OC(C)(C)C (stereo not given)  9.12%
9. COc1ccc(N2CCN(CCCCNC(=O)c3ccc(NC(=O)c4ccc(C(F)(F)F)cc4)cc3)CC2)c(OC)c1  9%
10. CC1CCN(Cc2ccc(NC(=O)c3cc4ccc5cccnc5c4[nH]3)cc2)CC1  7.7%
11. CCCCCCCc1c(C)nc2ccccc2c1O  6.82%
12. CC(C)CNCc1cccc(-c2ccc(CNC3CCN(Cc4ccccc4)CC3)cc2)c1  6.62%
13. CC1(C)NC(N)=NC(=N)N1OCc1ccc(-c2ccccc2)cc1  6.01%
14. Cc1cc(N[C@@H](CC(C)C)C(=O)NCc2cccs2)nc(Nc2ccccc2)n1  5.66%
15. Cc1sc2nc(CSc3ccccc3)nc(N3CCN(CC(=O)N4CCCC4)CC3)c2c1C  5.03%
16. CCCOc1cccc(C(=O)N[C@@H](Cc2ccccc2)[C@H](O)CNCc2ccccc2OC)c1  3.73%
17. Cc1sc2ccc(Cl)cc2c1S(=O)(=O)Nc1ccc2nccc(N3CC(C)NC(C)C3)c2c1 (stereo not given)  3.66%
18. COc1ccc(C(=O)CCC(=O)N(Cc2ccc(-c3ccc(CNCCc4ccc(S(C)(=O)=O)cc4)cn3)cc2)C(C)CN(C)C)cc1F (stereo not given)  3.43%
19. O=C(NC1CCCC1)c1ccc(N2CCC(NCc3cc4cc(Cl)ccc4[nH]3)CC2)cc1  2.79%
20. Cc1[nH]c(C)c(-c2ccc(Oc3ccc(Cl)cc3)cc2)c(=O)c1Cl  2.75%
21. CN(Cc1ccccc1)C(=O)CCNS(=O)(=O)c1cc(Br)cnc1N  2.6%
22. O=C(N[C@@H](CC1CCCCC1)C(=O)NCc1cccc2ccccc12)c1ccc(O)c(-c2ccc(Cl)c(Cl)c2)c1  2.54%
23. COc1cc(CNC[C@@H](O)[C@H](Cc2ccccc2)NC(=O)c2cc(C3CCCC3)cc(N3CCCC3=O)c2)cc(OC)c1  2.44%
24. COc1ccc(CNC2Cc3ccccc3C2)cc1-c1ccc(S(=O)(=O)NCc2cccnc2)s1  1.92%
25. Cc1ccccc1C1CCN(C2CCC(NC(=O)c3cc4cc(C(C)C)ccc4[nH]3)CC2)CC1 (stereo not given)  1.91%
26. CCNc1cc(C(=O)N[C@@H](Cc2ccccc2)[C@H](O)CNC(C)(C)CSCC(C)C)cc(N2CCCC2=O)c1  1.84%
27. CCN(CC)CCCN(C(=O)Nc1cc(F)cc(F)c1)c1nc(-c2ccc(F)cc2)cs1  1.8%
28. CC(=NNC(S)=NCc1ccco1)c1ccccn1  1.7%
29. O=C(Nc1ccc(-c2csc(-c3nc4ccccc4[nH]3)c2)cc1)Nc1ccc(Cl)c(Cl)c1  1.35%
30. CCCc1cc(Cc2cnc(N)nc2N)ccc1OCCCCCC(=O)OCC  1.31%
31. COC1CCC(C(=O)Nc2ccc(-c3cccc(-c4nc5cc(C(F)(F)F)ccc5[nH]4)c3)cc2)CC1 (stereo not given)  0.64%
32. Cc1cc(NC(=O)NCCN2CCC(NC(=O)c3cccc(Br)c3)C2)c2ccccc2n1 (stereo not given)  0.36%
33. CCN1CCN(c2cc(C)c3cc(NC(=O)c4ccc(N(CC)CC)cc4)ccc3n2)CC1  -0.29%
34. COc1cc2nc(NCCn3nc(C)cc3C)nc(NCCc3ccccc3)c2cc1OC  -0.49%
35. COc1cc(Cc2cnc(N)nc2N)cc(OC(C)C)c1OC  -0.55%
36. COc1ccc(Nc2nccc(-c3ccc(NC(=O)c4cc5cc(F)ccc5[nH]4)cc3)n2)cc1  -0.57%
37. COc1ccc(NC(=O)c2ccc(Br)c(C)c2)cc1N1CCN(CCCc2c[nH]c3ccccc23)CC1  -0.69%
38. CN1CCN(CC(=O)Nc2cccc(-c3ccc(-c4nc5cc(F)ccc5[nH]4)cc3)c2)CC1  -1.54%
39. CCOc1c(OC)ccc2c1CCN(CCN1CCC(CNC(=O)c3ccc(-c4ccc(C(F)(F)F)cc4)cc3)CC1)C2  -1.88%
40. COc1ccc(-c2ccc(S(=O)(=O)Nc3cc4c(cc3OC(C)C)CCNCC4)cc2)cc1  -2.14%

Each molecule was assayed against Hexose transporter 1 (Plasmodium falciparum) (UniProt O97467) (assay: ST_JUDE_LEISH: Cytotoxicity at 2uM final concentration against transgenic Leishmania Mexicana promastigotes LmPfHT that are glucose transport deficient and complemented with the Plasmodium falciparum hexose transporter. Activity is measured by DNA content using SYBR green in vitro).
Assay type: functional

In order of rising inhibition:
1. COc1ccc(-c2ccc(S(=O)(=O)Nc3cc4c(cc3OC(C)C)CCNCC4)cc2)cc1  -1.7%
2. CCCc1cc(Cc2cnc(N)nc2N)ccc1OCCCCCC(=O)OCC  -1.27%
3. COc1ccc(NC(=O)c2ccc(Br)c(C)c2)cc1N1CCN(CCCc2c[nH]c3ccccc23)CC1  -0.68%
4. CCOc1c(OC)ccc2c1CCN(CCN1CCC(CNC(=O)c3ccc(-c4ccc(C(F)(F)F)cc4)cc3)CC1)C2  -0.64%
5. COC1CCC(C(=O)Nc2ccc(-c3cccc(-c4nc5cc(C(F)(F)F)ccc5[nH]4)c3)cc2)CC1 (stereo not given)  -0.27%
6. CCN(CC)CCCN(C(=O)Nc1cc(F)cc(F)c1)c1nc(-c2ccc(F)cc2)cs1  -0.11%
7. COc1ccc(Nc2nccc(-c3ccc(NC(=O)c4cc5cc(F)ccc5[nH]4)cc3)n2)cc1  0.09%
8. Cc1cc(NC(=O)NCCN2CCC(NC(=O)c3cccc(Br)c3)C2)c2ccccc2n1 (stereo not given)  0.24%
9. COc1cc(Cc2cnc(N)nc2N)cc(OC(C)C)c1OC  0.72%
10. CN1CCN(CC(=O)Nc2cccc(-c3ccc(-c4nc5cc(F)ccc5[nH]4)cc3)c2)CC1  0.97%
11. O=C(Nc1ccc(-c2csc(-c3nc4ccccc4[nH]3)c2)cc1)Nc1ccc(Cl)c(Cl)c1  1.35%
12. CC(=NNC(S)=NCc1ccco1)c1ccccn1  1.81%
13. CCNc1cc(C(=O)N[C@@H](Cc2ccccc2)[C@H](O)CNC(C)(C)CSCC(C)C)cc(N2CCCC2=O)c1  2.11%
14. CCN1CCN(c2cc(C)c3cc(NC(=O)c4ccc(N(CC)CC)cc4)ccc3n2)CC1  2.18%
15. O=C(N[C@@H](CC1CCCCC1)C(=O)NCc1cccc2ccccc12)c1ccc(O)c(-c2ccc(Cl)c(Cl)c2)c1  2.25%
16. COc1ccc(CNC2Cc3ccccc3C2)cc1-c1ccc(S(=O)(=O)NCc2cccnc2)s1  2.48%
17. Cc1ccccc1C1CCN(C2CCC(NC(=O)c3cc4cc(C(C)C)ccc4[nH]3)CC2)CC1 (stereo not given)  2.91%
18. Cc1[nH]c(C)c(-c2ccc(Oc3ccc(Cl)cc3)cc2)c(=O)c1Cl  2.92%
19. CCCOc1cccc(C(=O)N[C@@H](Cc2ccccc2)[C@H](O)CNCc2ccccc2OC)c1  2.98%
20. COc1ccc(C(=O)CCC(=O)N(Cc2ccc(-c3ccc(CNCCc4ccc(S(C)(=O)=O)cc4)cn3)cc2)C(C)CN(C)C)cc1F (stereo not given)  3.18%
21. O=C(NC1CCCC1)c1ccc(N2CCC(NCc3cc4cc(Cl)ccc4[nH]3)CC2)cc1  3.34%
22. CN(Cc1ccccc1)C(=O)CCNS(=O)(=O)c1cc(Br)cnc1N  3.87%
23. Cc1cc(N[C@@H](CC(C)C)C(=O)NCc2cccs2)nc(Nc2ccccc2)n1  3.95%
24. Cc1sc2ccc(Cl)cc2c1S(=O)(=O)Nc1ccc2nccc(N3CC(C)NC(C)C3)c2c1 (stereo not given)  4.16%
25. COc1cc2nc(NCCn3nc(C)cc3C)nc(NCCc3ccccc3)c2cc1OC  5.15%
26. COc1cc(CNC[C@@H](O)[C@H](Cc2ccccc2)NC(=O)c2cc(C3CCCC3)cc(N3CCCC3=O)c2)cc(OC)c1  5.82%
27. Cc1sc2nc(CSc3ccccc3)nc(N3CCN(CC(=O)N4CCCC4)CC3)c2c1C  5.88%
28. CC1(C)NC(N)=NC(=N)N1OCc1ccc(-c2ccccc2)cc1  5.93%
29. CCCCCCCc1c(C)nc2ccccc2c1O  6.3%
30. CC(C)CNCc1cccc(-c2ccc(CNC3CCN(Cc4ccccc4)CC3)cc2)c1  7.43%
31. Cc1cc(CNCCCCCCNCc2ccc(Cl)cc2)ccc1O  7.77%
32. CC1CCN(Cc2ccc(NC(=O)c3cc4ccc5cccnc5c4[nH]3)cc2)CC1  7.81%
33. COc1cc2nc(-c3ccccc3)nc(N3CCN(C(=O)c4ccco4)CC3)c2cc1OC  8.22%
34. COc1ccc(N2CCN(CCCCNC(=O)c3ccc(NC(=O)c4ccc(C(F)(F)F)cc4)cc3)CC2)c(OC)c1  8.75%
35. COc1ccc2nccc([C@@H](O)CN3CCC(NC(=O)Cc4cccc5c(Br)cccc45)CC3)c2c1  9.54%
36. CCCCCCCC1CC(CC(=O)Nc2ccnc3ccc(OC)cc23)CN1C(=O)OC(C)(C)C (stereo not given)  11.2%
37. CC(=O)c1cccc(NC(=O)c2ccc(Cl)c(S(=O)(=O)N3CCc4ccccc43)c2)c1  11.9%
38. Cc1ccc2cc(NC(=O)c3cccc(C(=O)Nc4ccc5nc(C)ccc5c4)n3)ccc2n1  12.2%
39. S=C(NN=Cc1ccccn1)NC1CC2C=CC1C2 (stereo not given)  13.6%
40. Cc1ccc(NC(=O)c2ccc(N3CCN(c4ccncc4)CC3)cc2)cc1F  74.7%
